In PubChem BioAssay (Tox21) one finds Potency data, which are given here for 40 compounds.

Results filed as inconclusive are left out. Where a call stands in place of a potency, no number is given. Active and inactive are the calls of the source. Calls come from the whole dose curve; as a rule, active = well fitted cell-killing curve with a large enough effect in the repeat runs; inconclusive = weak or mixed curves; inactive = flat fitted curve, though single readings scatter. Residues, ends and D or L forms follow the SMILES beside them.

The nature of the experiment: qHTS assay to identify small molecule antagonists of the estrogen receptor beta (ER-beta) signaling pathway - cell viability counter screen (AID 1259382). Note: nearly all actives have a fitted effect of over 55% in size. Conditions: ER-beta-UAS-bla HEK293T viability, CellTiter-Glo luminescence, 16 h; series mostly up to 92.4 µM. From the text: U.S. Tox21 Program National Center for Advancing Translational Sciences [NCATS] NIH Chemical Genomics Center [NCGC] U.S. Environmental Protection Agency [EPA] National Institutes of Environmental Health Sciences [NIEHS] National Toxicology Program [NTP] U.S. Food and Drug Administration [FDA] Tox21 Assay Overview: Estrogen receptor (ER), a nuclear hormone receptor, plays an important role in development, metabolic homeostasis and reproduction. Two subtypes of ER, ER-alpha and ER-beta, have similar expression patterns with some uniqueness in both types. Endocrine disrupting chemicals (EDCs) and their interactions with steroid hormone receptors like ER causes disruption of normal endocrine function. To identify the compounds that inhibit ER signaling, an ER-beta-UAS-bla GripTite cell line (Life Technologies, Madison, WI, USA) containing a beta-lactamase reporter gene under the control of an UAS response element was used to screen Tox21 10K compound library. The cytotoxicity of the Tox21 compound library against the ER-beta-bla cell line was tested in parallel by measuring the cell viability using CellTiter-Glo assay in the same wells.
Tox21 Assay Protocol Summary: ER-beta-UAS-bla HEK293T cells were dispensed at 2,000 cells/4 uL of assay medium containing 2% charcoal stripped FBS per well into black wall/clear-bottom 1536-well plates using a Multidrop Combi (ThermoFisher Scientific, Waltham, MA) dispenser. After the assay plates were incubated at a 37C and 5% CO2 for 6 hr, 23 nL of compounds dissolved in DMSO, positive controls or DMSO only was transferred to the assay plate by a Pintool station (Kalypsys, San Diego, CA), followed by addition of 1 uL (1nM as final concentration) of 17-beta-estradiol (E2) in assay medium using a Flying Reagent Dispenser (FRD, Aurora Discovery, San Diego, CA). The plates were incubated at 37C and 5% CO2 for 16 hr. Then 1 uL of LiveBLAzer B/G FRET substrate was added using a Flying Reagent Dispenser, the plates were incubated at room temperature for 2 hours, and fluorescence intensity was measured by an Envision plate reader (PerkinElmer, Shelton, CT). For cell viability readout that measures cytotoxicity, 4 uL/well of CellTiter-Glo reagent was added into the assay plates using a FRD. After 30 min incubation at room temperature, the luminescence intensity in the plates was measured using a ViewLux (PerkinElmer) plate reader.
Take `CC(=O)NS(=O)(=O)c1ccc(N)cc1`: the Potency result was “inactive”.
Under `CCCC(O)C(CC)CO` (stereo not given) stands “inactive”; under `O=C(O)C(=O)O`, “inactive”; under `O=C(O)/C=C\C(=O)O`, “inactive”.
For the compound `O=C(C1CCCCC1)N1CC(=O)N2CCc3ccccc3C2C1` (stereo not given), the Potency result is “inactive”.
Under `CNC[C@H](O)c1cccc(O)c1` stands “inactive”.
Consider `Nc1ccc(C(=O)O)cc1`, for which the Potency entry is “inactive”.
Under `NC(N)=NC(=O)c1nc(Cl)c(N)nc1N` stands “inactive”.
Under `CC(O)C(=O)O` (stereo not given) stands “inactive”; under `CCCN(CCC)S(=O)(=O)c1ccc(C(=O)O)cc1`, “inactive”.
Under `O=c1cc[nH]c(=S)[nH]1` stands “inactive”; under `COC(=O)[C@H](Cc1ccccc1)NC(=O)[C@@H](N)CC(=O)O` (H-Asp-Phe-OMe), “inactive”; under `Nc1ccc(O)c(C(=O)O)c1`, “inactive”.
On to `NC(N)=O`, for which the Potency result is “inactive”.
Under `OC(Cn1cncn1)(Cn1cncn1)c1ccc(F)cc1F` stands “inactive”.
Under `CC(C)(Oc1ccc(C2CC2(Cl)Cl)cc1)C(=O)O` (stereo not given) stands “inactive”.
For the compound `CC1(C)[C@@H]2CC[C@@]1(C)C(=O)C2`, the Potency entry is “inactive”.
Under `Cc1cc(=O)[nH]c(=S)[nH]1` stands “inactive”; under `Nc1ccc(S(=O)(=O)Nc2nccs2)cc1`, “inactive”; under `CC(=O)OCC(COC(C)=O)OC(C)=O`, “inactive”.
For `CCOc1ccc(NC(=O)CC(C)O)cc1` (stereo not given), the Potency entry was “inactive”.
Under `O=C(O)c1cccnc1` stands “inactive”; under `CC(C)[C@@H]1CC[C@@H](C)C[C@H]1O`, “inactive”; under `O=NO`, “inactive”.
Under `Nc1ccn([C@H]2CC[C@@H](CO)O2)c(=O)n1` stands “inactive”; under `O=C1NC(=O)c2ccccc21`, “inactive”.
Under `O=C(O)c1cccc([N+](=O)[O-])c1` stands “inactive”; under `C/C=C/c1ccc(OC)cc1`, “inactive”.
For the compound `Cc1ccc(O)cc1`, the Potency result is “inactive”.
With `CCCCC(CC)COC(=O)/C=C/c1ccc(OC)cc1` (stereo not given), the Potency entry is “inactive”.
`Cc1ccc(C)c(OCCCC(C)(C)C(=O)O)c1`: the Potency result is “inactive”.
Under `CCCCCCCCCCCCCCCC(=O)O` stands “inactive”; under `CC(O)CN(CCN(CC(C)O)CC(C)O)CC(C)O` (stereo not given), “inactive”.
Under `Oc1ccc(/C=C/c2cc(O)cc(O)c2)cc1` stands “inactive”.
Consider `O=S(=O)(O)NC1CCCCC1`, for which the Potency result was “inactive”.
For `CCCCC1C(=O)N(c2ccccc2)N(c2ccccc2)C1=O`, the Potency result was “inactive”.
`O=C(c1ccccc1)C(O)c1ccccc1` (stereo not given): the Potency entry is “inactive”.
Under `O=C(O)CCCCCCCC(=O)O` stands “inactive”.
Under `COc1c2occc2cc2ccc(=O)oc12` stands “inactive”.
Under `Cn1c(=O)c2[nH]cnc2n(C)c1=O` stands “inactive”.
